The nature of assay [1]: qHTS assay to identify aromatase inhibitors - cell viability counter screen (AID 743084).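 Note: cells stimulated with testosterone during compound exposure; nearly all actives have a fitted effect of over 55% in size.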
In assay [2] the target is Aryl hydrocarbon receptor (Homo sapiens) (UniProt P35869). The assay is described as follows: qHTS assay to identify small molecule that activate the aryl hydrocarbon receptor (AhR) signaling pathway (AID 743085).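 For activation: HG2L7.5c1 human HepG2 liver cells with stably integrated DRE-driven firefly reporter; series mostly up to about 70 µM.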 Note: nearly all actives have a fitted effect of over 15% in size. Note: potency is the fitted concentration of half-maximal effect. Summed up:
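Measured in HG2L7.5c1 cells: CellTiter-Fluor signal (30 min incubation, 37C) for viability, then luciferase luminescence (30 min, room temperature). Compound contact time was 24 h at 37C, following a 5 h pre-incubation.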
(Quantitative high-throughput screening tests each substance at several concentrations.)

Assay [3] is described as follows: qHTS assay to identify small molecule that activate the aryl hydrocarbon receptor (AhR) signaling pathway - cell viability counter screen (AID 743086).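 Note: HepG2 liver cells carrying the AhR DRE luciferase reporter; series mostly up to about 70 µM; nearly all actives have a fitted effect of over 45% in size.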 The essentials:
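HepG2-AhR-luc (HG2L7.5c1) cells, 4000/well, treated 24 h at 37 C with compound; viability measured as CellTiter-Fluor fluorescence after 30 min in the same wells as the luciferase read.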

Assay [4] has as its target Peroxisome proliferator-activated receptor gamma (Homo sapiens) (UniProt P37231). Kind of assay: qHTS assay to identify small molecule antagonists of the peroxisome proliferator-activated receptor gamma (PPARg) signaling pathway (AID 743191; calls by dose curve; note: series mostly up to about 63 µM; nearly all actives have a fitted effect of over 30% in size). Summed up:
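GeneBLAzer PPARg UAS-bla HEK293H cells, 5 h post-plating, exposed to compounds 17 h at 37C. LiveBLAzer B/G FRET substrate added for 1 h at room temperature; beta-lactamase reporter read by fluorescence intensity.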

Assay [5] is described as follows: qHTS assay to identify small molecule antagonists of the peroxisome proliferator-activated receptor gamma (PPARg) signaling pathway - cell viability counter screen (AID 743194). Note: nearly all actives have a fitted effect of over 55% in size. Summed up: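 Cytotoxicity counter screen in PPARg-bla HEK293H cells, same wells as reporter assay. Compounds plus 50 nM rosiglitazone (final) for 17 h at 37 C, then viability read by CellTiter-Glo luminescence.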

Assay [6] in a line: qHTS assay for small molecule agonists of the antioxidant response element (ARE) signaling pathway (AID 743202; active = well fitted activation curve with a large enough effect in the signal ratio in the repeat runs, not every such curve was filed as active; the % refers to the signal ratio). The essentials: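 HepG2 ARE-bla reporter line, 2,000 cells/well; 5 h preincubation 37 C/5% CO2; compound (DMSO) 16 h 37 C; B/G FRET substrate 2 h RT; fluorescence intensity.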
Assay [7] in a line: qHTS assay for small molecule agonists of the antioxidant response element (ARE) signaling pathway - cell viability counter screen (AID 743203; calls by dose curve; note: nearly all actives have a fitted effect of over 55% in size). Summed up:
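Viability counter screen: CellTiter-Glo luminescence, read after 30 min at room temperature, in ARE-bla HepG2 wells. Compound exposure lasted 16 h at 37C/5% CO2, following a 5 h pre-incubation of the cells after plating.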

The nature of assay [8]: qHTS assay to identify small molecule agonists of the peroxisome proliferator-activated receptor delta (PPARd) signaling pathway - cell viability counter screen (AID 743211). Note: nearly all actives have a fitted effect of over 55% in size. The essentials: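 Following 5 h plating at 37 C and 5% CO2, PPARd UAS-bla HEK293H cells took up test compounds for 17 h. Viability was quantified by luminescence 30 min after CellTiter-Glo addition at room temperature.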

Assay [9] in a line: qHTS assay to identify small molecule antagonists of the peroxisome proliferator-activated receptor delta (PPARd) signaling pathway - cell viability counter screen (AID 743213). Note: nearly all actives have a fitted effect of over 50% in size. The essentials: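 CellTiter-Glo was added to PPARd-bla HEK293H wells following 17 h compound treatment in the presence of 300 nM L165041. Luminescence was recorded after 30 min at room temperature.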

The target of assay [10] is Peroxisome proliferator-activated receptor delta (Homo sapiens) (UniProt Q03181). Kind of assay: qHTS assay to identify small molecule antagonists of the peroxisome proliferator-activated receptor delta (PPARd) signaling pathway (AID 743215; active = well fitted inhibition curve with a large enough effect in the signal ratio in the repeat runs, not every such curve was filed as active; the % refers to the signal ratio;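 note: cells stimulated with agonist L165041 at 300 nM final during compound exposure; series mostly up to about 62 µM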). Summed up: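 Agonist L165041 (300 nM final) added with compound to PPARd-bla HEK293H UAS-bla reporter cells; 17 h incubation at 37 C. Read-out: LiveBLAzer FRET substrate, 2 h at room temperature, fluorescence intensity.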

Assay [11] in a line: qHTS assay to identify small molecule agonists of the farnesoid-X-receptor (FXR) signaling pathway - cell viability counter screen (AID 743218). Note: nearly all actives have a fitted effect of over 45% in size. Summed up:
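Viability counter screen in the same wells: CellTiter-Glo luminescence, 30 min room-temperature incubation, measured after the beta-lactamase read. Cells were GeneBLAzer FXR-UAS-bla HEK 293T, compound-treated 16 h at 37C.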

The nature of assay [12]: qHTS assay to identify small molecule antagonists of the farnesoid-X-receptor (FXR) signaling pathway - cell viability counter screen (AID 743221; active = well fitted cell-killing curve with a large enough effect in the repeat runs, not every such curve was filed as active; note: nearly all actives have a fitted effect of over 50% in size). The essentials:
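Compound effects on cell number were measured as CellTiter-Glo luminescence in HEK 293T cells expressing FXR-UAS-bla, after 16 h at 37 C with 50 uM CDCA (final).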

Assay [13] addresses Vitamin D3 receptor (Homo sapiens) (UniProt P11473). Kind of assay: qHTS assay to identify small molecule agonists of the vitamin D receptor (VDR) signaling pathway (AID 743222; calls by dose curve). Summed up: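 Agonist mode, beta-lactamase reporter: fluorescence from LiveBLAzer B/G FRET substrate (2 h, room temperature) read after 16 h compound treatment at 37 C of VDR-bla cells, which were pre-incubated 4 h after seeding.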

Assay [14] shares this target. The assay is described as follows: qHTS assay to identify small molecule antagonists of the vitamin D receptor (VDR) signaling pathway (AID 743223; active = well fitted inhibition curve with a large enough effect in the signal ratio in the repeat runs, not every such curve was filed as active; the % refers to the signal ratio). Summed up: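 Beta-lactamase activity in VDR-bla cells is measured by FRET substrate fluorescence (2 h, room temperature) after cells spend 16 h at 37C with test compound and 3 nM final 1alpha,25-dihydroxyvitamin D3.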

Assay [15] concerns the target Peroxisome proliferator-activated receptor gamma (Homo sapiens) (UniProt P37231). Kind of assay: qHTS assay to identify small molecule agonists of the peroxisome proliferator-activated receptor gamma (PPARg) signaling pathway (AID 743094; active = well fitted activation curve with a large enough effect in the signal ratio in the repeat runs, not every such curve was filed as active; the % refers to the signal ratio). Summed up: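 Agonist activity was taken from a beta-lactamase reporter (FRET substrate, 1 h at room temperature) in HEK293H cells carrying a PPARg UAS-bla construct. Compounds in DMSO were incubated 17 h at 37C after a 5 h cell pre-incubation.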

Assay [16] in a line: qHTS assay for small molecule activators of the heat shock response signaling pathway - cell viability counter screen (AID 743209). Note: nearly all actives have a fitted effect of over 50% in size. Summed up: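 Cytotoxicity counter screen run in the same wells as the heat-shock bla reporter assay: HeLa HSE-bla cells, 5 h compound exposure at 37 C, viability read by CellTiter-Glo luminescence.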
Assay [17] can be described thus: qHTS assay for small molecule activators of the heat shock response signaling pathway (AID 743210; active = well fitted activation curve with a large enough effect in the signal ratio in the repeat runs, with a control signal flat, not every such curve was filed as active; the % refers to the signal ratio;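 note: HeLa cells with beta-lactamase reporter driven by heat shock elements; series mostly up to about 63 µM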). The essentials:
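Beta-lactamase reporter read-out: FRET substrate fluorescence after 2.5 h at RT, following 5 h compound treatment at 37 C of HeLa cells carrying HSE-driven bla reporter; quantitative HTS format.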

Assay [18] concerns the target Peroxisome proliferator-activated receptor delta (Homo sapiens) (UniProt Q03181). Kind of assay: qHTS assay to identify small molecule agonists of the peroxisome proliferator-activated receptor delta (PPARd) signaling pathway (AID 743212; calls by dose curve). The essentials: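 Read-out: beta-lactamase FRET fluorescence after 2 h room-temperature incubation with LiveBLAzer B/G substrate. Cells were HEK293H carrying a UAS-bla reporter for PPARd, treated at 37 C with DMSO-dissolved compounds.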

In assay [19] the target is Bile acid receptor (Homo sapiens) (UniProt Q96RI1). Kind of assay: qHTS assay to identify small molecule antagonists of the farnesoid-X-receptor (FXR) signaling pathway (AID 743217; active = well fitted inhibition curve with a large enough effect in the signal ratio in the repeat runs, not every such curve was filed as active; the % refers to the signal ratio). Summed up: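 Antagonist mode: chenodeoxycholic acid at 50 uM final stimulates a UAS-driven beta-lactamase reporter in HEK 293T FXR-bla cells during 16 h, 37C compound exposure. Read-out is FRET substrate fluorescence after 2 h at room temperature.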

Assay [20] has the same target. The assay is described as follows: qHTS assay to identify small molecule agonists of the farnesoid-X-receptor (FXR) signaling pathway (AID 743220; active = well fitted activation curve with a large enough effect in the signal ratio in the repeat runs, not every such curve was filed as active; the % refers to the signal ratio). The essentials:
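FXR-UAS-bla HEK 293T cells carrying a UAS-driven beta-lactamase reporter were plated for 5 h at 37C/5% CO2, then exposed to DMSO-dissolved Tox21 10K compounds for 16 h at 37C. A LiveBLAzer B/G FRET substrate was loaded for 2 h at room temperature before fluorescence reading.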

Results filed as inconclusive are left out. Values without a mark were called inactive. Calls of active or inactive are those of the source. Unless noted, calls come from the whole dose curve; as a rule, active = well fitted curve in the direction sought with a large enough effect in the repeat runs; inconclusive = weak or mixed curves; inactive = no such curve, though single readings can be large; an effect the other way counts as inactive or inconclusive.

Chain of Peroxisome proliferator-activated receptor delta (Homo sapiens) (Q03181 whole entry, looked up): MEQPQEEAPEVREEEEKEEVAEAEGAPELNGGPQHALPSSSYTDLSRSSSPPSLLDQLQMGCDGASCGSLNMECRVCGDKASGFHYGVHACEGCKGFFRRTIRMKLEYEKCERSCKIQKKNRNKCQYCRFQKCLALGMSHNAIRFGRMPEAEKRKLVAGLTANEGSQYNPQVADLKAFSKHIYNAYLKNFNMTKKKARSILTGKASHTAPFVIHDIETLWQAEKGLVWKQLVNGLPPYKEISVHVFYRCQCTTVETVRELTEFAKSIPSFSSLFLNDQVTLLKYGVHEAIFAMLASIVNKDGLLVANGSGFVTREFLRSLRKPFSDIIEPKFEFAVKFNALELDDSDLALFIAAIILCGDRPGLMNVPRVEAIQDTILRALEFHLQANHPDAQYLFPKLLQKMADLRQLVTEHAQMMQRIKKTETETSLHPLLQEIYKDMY
Chain of Peroxisome proliferator-activated receptor gamma (Homo sapiens) (P37231 whole entry, looked up): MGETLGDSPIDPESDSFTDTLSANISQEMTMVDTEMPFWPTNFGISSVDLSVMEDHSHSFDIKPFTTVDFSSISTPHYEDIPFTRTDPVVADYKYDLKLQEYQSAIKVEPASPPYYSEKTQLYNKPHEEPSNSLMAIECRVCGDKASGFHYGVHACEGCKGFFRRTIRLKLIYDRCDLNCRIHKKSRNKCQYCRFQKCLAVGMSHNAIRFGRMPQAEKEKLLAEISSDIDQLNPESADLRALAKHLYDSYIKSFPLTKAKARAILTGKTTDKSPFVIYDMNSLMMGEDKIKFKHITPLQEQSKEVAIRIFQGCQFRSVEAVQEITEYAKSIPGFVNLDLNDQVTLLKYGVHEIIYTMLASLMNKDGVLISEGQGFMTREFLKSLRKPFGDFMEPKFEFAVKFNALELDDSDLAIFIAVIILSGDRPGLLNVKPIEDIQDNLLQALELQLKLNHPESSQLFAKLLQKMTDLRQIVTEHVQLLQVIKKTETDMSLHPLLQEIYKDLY
Chain of Vitamin D3 receptor (Homo sapiens) (P11473 whole entry, looked up): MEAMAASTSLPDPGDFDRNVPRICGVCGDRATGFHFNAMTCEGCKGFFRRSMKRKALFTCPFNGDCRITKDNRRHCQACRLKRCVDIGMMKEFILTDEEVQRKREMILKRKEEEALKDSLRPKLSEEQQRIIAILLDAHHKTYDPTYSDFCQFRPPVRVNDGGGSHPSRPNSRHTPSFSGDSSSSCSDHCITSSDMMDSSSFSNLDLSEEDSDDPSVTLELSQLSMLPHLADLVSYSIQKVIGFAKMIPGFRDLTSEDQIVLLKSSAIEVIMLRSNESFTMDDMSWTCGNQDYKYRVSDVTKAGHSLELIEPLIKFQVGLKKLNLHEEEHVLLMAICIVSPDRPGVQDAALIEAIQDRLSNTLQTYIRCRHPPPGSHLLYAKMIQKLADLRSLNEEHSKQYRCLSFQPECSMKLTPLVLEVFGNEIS
Chain of Bile acid receptor (Homo sapiens) (Q96RI1 whole entry, looked up): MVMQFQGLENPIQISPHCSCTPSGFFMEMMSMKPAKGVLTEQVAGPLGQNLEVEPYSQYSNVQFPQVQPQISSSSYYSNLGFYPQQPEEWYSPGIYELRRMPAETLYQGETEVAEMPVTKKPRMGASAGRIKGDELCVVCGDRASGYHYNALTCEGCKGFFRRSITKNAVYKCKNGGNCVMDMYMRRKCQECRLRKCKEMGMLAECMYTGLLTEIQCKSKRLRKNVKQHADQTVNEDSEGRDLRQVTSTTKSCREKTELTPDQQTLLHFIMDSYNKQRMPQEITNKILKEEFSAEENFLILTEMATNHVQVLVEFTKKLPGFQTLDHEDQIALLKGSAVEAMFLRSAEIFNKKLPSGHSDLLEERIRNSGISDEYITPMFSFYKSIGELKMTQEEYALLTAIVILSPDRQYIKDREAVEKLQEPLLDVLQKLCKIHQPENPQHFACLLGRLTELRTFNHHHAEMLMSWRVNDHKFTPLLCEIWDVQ
Chain of Aryl hydrocarbon receptor (Homo sapiens) (P35869 whole entry, looked up): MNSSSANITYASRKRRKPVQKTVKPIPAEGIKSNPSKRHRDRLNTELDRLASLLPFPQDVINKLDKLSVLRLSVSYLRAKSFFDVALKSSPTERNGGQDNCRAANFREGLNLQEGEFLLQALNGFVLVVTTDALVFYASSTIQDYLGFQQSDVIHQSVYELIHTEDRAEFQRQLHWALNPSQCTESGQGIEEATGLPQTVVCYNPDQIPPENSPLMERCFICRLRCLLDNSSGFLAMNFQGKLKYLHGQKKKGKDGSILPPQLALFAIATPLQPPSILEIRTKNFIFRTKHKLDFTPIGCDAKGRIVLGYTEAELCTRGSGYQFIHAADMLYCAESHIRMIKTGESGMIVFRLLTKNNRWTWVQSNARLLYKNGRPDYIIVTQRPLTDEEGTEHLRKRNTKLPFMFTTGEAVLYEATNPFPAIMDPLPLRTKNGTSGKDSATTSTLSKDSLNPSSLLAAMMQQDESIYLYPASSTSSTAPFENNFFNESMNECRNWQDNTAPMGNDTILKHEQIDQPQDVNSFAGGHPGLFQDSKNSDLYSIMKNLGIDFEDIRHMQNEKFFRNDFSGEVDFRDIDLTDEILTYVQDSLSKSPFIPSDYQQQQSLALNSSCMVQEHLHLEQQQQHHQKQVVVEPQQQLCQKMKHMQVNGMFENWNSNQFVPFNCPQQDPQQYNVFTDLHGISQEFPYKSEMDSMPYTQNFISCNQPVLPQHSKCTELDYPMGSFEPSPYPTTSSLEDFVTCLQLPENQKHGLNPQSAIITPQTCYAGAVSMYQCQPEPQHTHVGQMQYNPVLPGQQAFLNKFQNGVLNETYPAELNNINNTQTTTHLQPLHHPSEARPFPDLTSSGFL

With `c1ccc2sc(SN3CCOCC3)nc2c1`, the Potency result in [1], in assay [3], in assay [4] and in [6] was “inactive” in each case. Besides, in assay [2], the Potency is 23.7 µM (active). The call in assay [5], in assay [7], in assay [8], in [9], in assay [10] and in assay [11] was inactive. Besides, the outcome in assay [12], in assay [13] and in assay [14] was inactive.
As to `O=C(c1ccccc1)C1(O)CCCCC1`, the Potency result in [1], in [2], in assay [15] and in assay [4] was “inactive” each time. The outcome in assay [5], in assay [7], in assay [16], in assay [17], in assay [8] and in [18] was inactive. For the same compound, the compound was classed as inactive in assay [9], in assay [10], in [11], in [12], in assay [13] and in assay [14].
As for `C[N+]1(C)CCCC(OC(=O)C(O)(c2ccccc2)c2ccccc2)C1` (stereo not drawn), the Potency entry in assay [1], in assay [2], in [3] and in assay [6] was “inactive” in each case. The result in assay [5], in assay [7], in assay [16], in [17], in assay [8] and in assay [18] was inactive. The outcome in assay [9], in assay [10], in assay [19], in assay [11], in [20] and in assay [12] was inactive. Further, the result in assay [13] and in [14] was inactive.
With `CCN(CC#N)c1cccc(C)c1`, the Potency entry in assay [1], in assay [2], in assay [3], in assay [15] and in [6] was “inactive” throughout. Moreover, the outcome in assay [7], in assay [16], in [17], in assay [8], in assay [10] and in assay [11] was inactive. Besides, the compound was classed as inactive in assay [12], in assay [13] and in assay [14].
Take `CC(=O)Nc1ccc(OCC(O)CNC(C)C)cc1` (stereo not drawn): the Potency result in assay [1], in assay [2], in assay [15] and in assay [6] was “inactive” each time. In addition, the compound was classed as inactive in assay [5], in [7], in [16], in assay [17], in [8] and in [9]. Besides, the outcome in [10], in assay [11], in assay [20], in assay [12], in assay [13] and in assay [14] was inactive.
Take `CC1(C)[C@@H]2CC[C@@]1(C)[C@H](O)C2`: the Potency result in assay [1], in assay [2], in assay [3] and in assay [6] was “inactive” in each case. In addition, the compound was classed as inactive in assay [7], in [17], in [8], in assay [18], in assay [9] and in [10]. Besides, the compound was classed as inactive in [11] and in assay [12].
For the compound `CN1CCC(=C2c3ccccc3CCc3cccnc32)CC1`, the Potency entry in assay [1], in [2], in assay [3], in [4] and in assay [6] was “inactive” in each case. Also, the outcome in assay [5], in assay [7], in assay [16], in assay [8], in assay [18] and in [9] was inactive. In addition, the outcome in assay [10], in [11], in assay [12], in assay [13] and in [14] was inactive.
For the compound `c1ccc(CCc2ccccc2)cc1`, the Potency entry in [1], in [2], in assay [15] and in [4] was “inactive” each time. For the same compound, the compound was classed as inactive in assay [7], in assay [16], in [17], in [18], in [9] and in assay [10]. The compound was called inactive in assay [19], in assay [11], in [20], in [12], in assay [13] and in [14].
Turning to `Cc1ccc(C(=O)c2ccccc2)cc1`, the Potency result in [1], in assay [2], in assay [3], in assay [15] and in assay [6] was “inactive” throughout. Moreover, the compound was called inactive in assay [7], in assay [16], in assay [17], in assay [18], in assay [10] and in assay [19]. The compound was called inactive in assay [11], in assay [20], in assay [12], in assay [13] and in assay [14].

Values taken from PubChem BioAssay (Tox21).
